Measurements from PubChem BioAssay (NCATS).
Values without a mark were called inactive. Inconclusive results are not listed. Calls of active or inactive are those of the source. Unless noted, calls come from the whole dose curve.

These molecules were tested against Glucocorticoid receptor (Homo sapiens) (UniProt P04150) (assay: GR-EFC Redistribution (AID 451; note: potency is the fitted concentration of half-maximal effect)). Conditions: CHO-K1 GR-EFC translocation, beta-gal luminescence, 2 h.
In short: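 Translocation of GR-ED fusion to nuclear EA restores b-gal, read by luminescence after 1 h room-temperature detection. Engineered CHO-K1 biosensor cells, 1,000/well, exposed 2 h at 37 C to titrations up to 46 uM final.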

Sequence of Glucocorticoid receptor (Homo sapiens) (P04150 whole entry, looked up, the tested form may be a part): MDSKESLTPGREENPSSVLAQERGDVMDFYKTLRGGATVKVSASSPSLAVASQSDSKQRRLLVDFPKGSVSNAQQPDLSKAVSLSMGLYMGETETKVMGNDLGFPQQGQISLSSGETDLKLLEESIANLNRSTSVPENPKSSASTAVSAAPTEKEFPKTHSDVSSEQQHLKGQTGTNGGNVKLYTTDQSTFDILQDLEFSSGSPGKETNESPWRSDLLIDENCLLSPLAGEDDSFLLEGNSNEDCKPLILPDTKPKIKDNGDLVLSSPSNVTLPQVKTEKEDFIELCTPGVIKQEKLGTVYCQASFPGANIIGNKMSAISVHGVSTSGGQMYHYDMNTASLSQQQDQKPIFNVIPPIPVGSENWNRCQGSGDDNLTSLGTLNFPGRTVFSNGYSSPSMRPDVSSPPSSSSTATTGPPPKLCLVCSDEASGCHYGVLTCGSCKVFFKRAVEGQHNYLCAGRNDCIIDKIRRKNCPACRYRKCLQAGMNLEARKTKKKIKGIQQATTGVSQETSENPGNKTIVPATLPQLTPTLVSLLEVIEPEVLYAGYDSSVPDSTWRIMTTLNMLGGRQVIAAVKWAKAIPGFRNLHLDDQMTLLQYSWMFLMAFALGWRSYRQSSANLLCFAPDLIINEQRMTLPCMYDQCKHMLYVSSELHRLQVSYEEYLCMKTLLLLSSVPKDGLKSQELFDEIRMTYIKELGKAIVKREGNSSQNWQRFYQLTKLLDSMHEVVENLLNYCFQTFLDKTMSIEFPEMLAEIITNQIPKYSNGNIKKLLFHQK

Compound	Potency [µM]
CC(C)[C@@H](CC(=O)N[C@@H]1CCCC[C@H]1C(=O)N[C@H](CC(=O)N[C@@H](CCC(=O)O)CC(=O)O)Cc1ccccc1)NC(=O)C[C@H](Cc1ccccc1)NC(=O)[C@@H]1CCCC[C@H]1N	> 46
CC(C)[C@@H](CC(=O)N[C@@H]1CCCC[C@H]1C(=O)N[C@H](CC(=O)N[C@@H](CCC(=O)O)CC(=O)O)Cc1ccccc1)NC(=O)C[C@H](Cc1ccccc1)NC(=O)[C@@H]1CNCC[C@H]1N	> 46
CC(C)C[C@@H](CC(=O)N[C@@H](CCCN)CC(=O)N[C@@H]1CCNC[C@H]1C(=O)N[C@H](CC(=O)N[C@@H](CCC(=O)O)CC(=O)O)CC(C)C)NC(=O)[C@@H]1CNCC[C@H]1N	> 46
CC(C)C[C@@H](CC(=O)N[C@H](CC(=O)N[C@@H]1CCCC[C@H]1C(=O)N[C@H](CC(=O)N[C@@H](CCC(=O)O)CC(=O)O)Cc1ccccc1)C(C)C)NC(=O)[C@@H]1CNCC[C@H]1N	> 46
CC(C)C[C@@H](CC(=O)N[C@@H](CCCN)CC(=O)N[C@@H]1CCNC[C@H]1C(=O)N[C@H](CC(=O)N[C@@H](CCC(=O)O)CC(=O)O)Cc1ccccc1)NC(=O)[C@@H]1CNCC[C@H]1N	> 46
CC(C)[C@@H](CC(=O)N[C@@H]1CCCC[C@H]1C(=O)N[C@H](CC(=O)N[C@@H](CCC(=O)O)CC(=O)O)Cc1ccccc1)NC(=O)C[C@H](Cc1c[nH]c2ccccc12)NC(=O)[C@@H]1CNCC[C@H]1N	> 46
NCCC[C@@H](CC(=O)N[C@@H]1CCNC[C@H]1C(=O)N[C@H](CC(=O)N[C@@H](CCC(=O)O)CC(=O)O)Cc1c[nH]c2ccccc12)NC(=O)C[C@H](Cc1ccccc1)NC(=O)[C@@H]1CCCC[C@H]1N	> 46
NCCC[C@@H](CC(=O)N[C@@H]1CCCC[C@H]1C(=O)N[C@H](CC(=O)N[C@@H](CCC(=O)O)CC(=O)O)Cc1ccccc1)NC(=O)C[C@H](Cc1c[nH]c2ccccc12)NC(=O)[C@@H]1CNCC[C@H]1N	> 46
CC(C)C[C@@H](CC(=O)N[C@@H](CCCN)CC(=O)N[C@@H]1CCNC[C@H]1C(=O)N[C@H](CC(=O)N[C@@H](CCC(=O)O)CC(=O)O)CC(C)C)NC(=O)[C@@H]1CCCC[C@H]1N	> 46
CC(C)C[C@@H](CC(=O)N[C@H](CC(=O)N[C@@H]1CCCC[C@H]1C(=O)N[C@H](CC(=O)N[C@@H](CCC(=O)O)CC(=O)O)Cc1ccccc1)C(C)C)NC(=O)[C@@H]1CCCC[C@H]1N	> 46
NCCC[C@@H](CC(=O)N[C@@H]1CCNC[C@H]1C(=O)N[C@H](CC(=O)N[C@@H](CCC(=O)O)CC(=O)O)Cc1ccccc1)NC(=O)C[C@H](Cc1ccccc1)NC(=O)[C@@H]1CCCC[C@H]1N	> 46
CC(C)C[C@@H](CC(=O)N[C@@H](CCCN)CC(=O)N[C@@H]1CCNC[C@H]1C(=O)N[C@H](CC(=O)N[C@@H](CCC(=O)O)CC(=O)O)Cc1ccccc1)NC(=O)[C@@H]1CCCC[C@H]1N	> 46
CC(C)C[C@@H](CC(=O)N[C@@H](CCCN)CC(=O)N[C@@H]1CCCC[C@H]1C(=O)N[C@H](CC(=O)N[C@@H](CCC(=O)O)CC(=O)O)CC(C)C)NC(=O)[C@@H]1CNCC[C@H]1N	> 46
CC(C)C[C@@H](CC(=O)N[C@H](CC(=O)N[C@@H]1CCNC[C@H]1C(=O)N[C@H](CC(=O)N[C@@H](CCC(=O)O)CC(=O)O)Cc1c[nH]c2ccccc12)C(C)C)NC(=O)[C@@H]1CCCC[C@H]1N	> 46
NCCC[C@@H](CC(=O)N[C@@H]1CCCC[C@H]1C(=O)N[C@H](CC(=O)N[C@@H](CCC(=O)O)CC(=O)O)Cc1ccccc1)NC(=O)C[C@H](Cc1c[nH]c2ccccc12)NC(=O)[C@@H]1CCCC[C@H]1N	> 46

These molecules were tested against Mitogen-activated protein kinase 10 (Mus musculus) (UniProt Q61831) (assay: JNK3 AlphaScreen Assay (AID 530; active = well fitted curve in either direction with a large enough effect, not every such curve was filed as active;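 note: kinase came from lysate of stimulated human HepG2 cells; signal reports phosphorylation of biotinylated GST-cJun 1-79 at Ser73 with 10 µM ATP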)). Conditions: JNK3 lysate, c-Jun phosphorylation; series mostly up to 57.1 µM.
In short: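 Compound titrations were preincubated 15 minutes at room temperature with substrate, antibody and pre-activated JNK3-containing HepG2 lysate. Reactions were started with 10 uM ATP and stopped with EDTA-containing bead buffer for AlphaScreen detection.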

Compound	Potency
CC(C)[C@@H](CC(=O)N[C@@H]1CCCC[C@H]1C(=O)N[C@H](CC(=O)N[C@@H](CCC(=O)O)CC(=O)O)Cc1ccccc1)NC(=O)C[C@H](Cc1ccccc1)NC(=O)[C@@H]1CCCC[C@H]1N	inactive
CC(C)[C@@H](CC(=O)N[C@@H]1CCCC[C@H]1C(=O)N[C@H](CC(=O)N[C@@H](CCC(=O)O)CC(=O)O)Cc1ccccc1)NC(=O)C[C@H](Cc1ccccc1)NC(=O)[C@@H]1CNCC[C@H]1N	inactive
CC(C)C[C@@H](CC(=O)N[C@@H](CCCN)CC(=O)N[C@@H]1CCNC[C@H]1C(=O)N[C@H](CC(=O)N[C@@H](CCC(=O)O)CC(=O)O)CC(C)C)NC(=O)[C@@H]1CNCC[C@H]1N	inactive
CC(C)C[C@@H](CC(=O)N[C@@H](CCCN)CC(=O)N[C@@H]1CCNC[C@H]1C(=O)N[C@H](CC(=O)N[C@@H](CCC(=O)O)CC(=O)O)Cc1ccccc1)NC(=O)[C@@H]1CNCC[C@H]1N	inactive
CC(C)C[C@@H](CC(=O)N[C@@H](CCCN)CC(=O)N[C@@H]1CCNC[C@H]1C(=O)N[C@H](CC(=O)N[C@@H](CCC(=O)O)CC(=O)O)CC(C)C)NC(=O)[C@@H]1CCCC[C@H]1N	inactive
CC(C)C[C@@H](CC(=O)N[C@H](CC(=O)N[C@@H]1CCCC[C@H]1C(=O)N[C@H](CC(=O)N[C@@H](CCC(=O)O)CC(=O)O)Cc1ccccc1)C(C)C)NC(=O)[C@@H]1CCCC[C@H]1N	inactive
NCCC[C@@H](CC(=O)N[C@@H]1CCNC[C@H]1C(=O)N[C@H](CC(=O)N[C@@H](CCC(=O)O)CC(=O)O)Cc1ccccc1)NC(=O)C[C@H](Cc1ccccc1)NC(=O)[C@@H]1CCCC[C@H]1N	inactive
CC(C)C[C@@H](CC(=O)N[C@@H](CCCN)CC(=O)N[C@@H]1CCCC[C@H]1C(=O)N[C@H](CC(=O)N[C@@H](CCC(=O)O)CC(=O)O)CC(C)C)NC(=O)[C@@H]1CNCC[C@H]1N	inactive
